For 57 compounds, binding response (% of control) results are on record in PubChem BioAssay AID1440 (NMMLSC, 2008).

In all, about 220,000 compounds went through this assay and fewer than 10 were called active. Another 92% or so got no clear call; they are omitted. The rule behind the calls is not given here. These entries were drawn from the full list.

In the experiment the target is Guanine nucleotide-binding protein G(o) subunit alpha (Homo sapiens) + Regulator of G-protein signaling 19 (Homo sapiens) (UniProt P09471+P49795). Briefly: modulators of human RGS19-Gαo interaction – biochemical, multiplexed bead flow cytometry (AID 1440).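 Note: fluorescent Galpha o activated by aluminum fluoride binding bead-coupled RGS19.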 Conditions: RGS19-Galphao binding, at 10 µM. For orientation: In flow cytometry, cells or beads pass a laser one at a time.
Sequence of Guanine nucleotide-binding protein G(o) subunit alpha (Homo sapiens) + Regulator of G-protein signaling 19 (Homo sapiens) (P09471 whole entry, looked up): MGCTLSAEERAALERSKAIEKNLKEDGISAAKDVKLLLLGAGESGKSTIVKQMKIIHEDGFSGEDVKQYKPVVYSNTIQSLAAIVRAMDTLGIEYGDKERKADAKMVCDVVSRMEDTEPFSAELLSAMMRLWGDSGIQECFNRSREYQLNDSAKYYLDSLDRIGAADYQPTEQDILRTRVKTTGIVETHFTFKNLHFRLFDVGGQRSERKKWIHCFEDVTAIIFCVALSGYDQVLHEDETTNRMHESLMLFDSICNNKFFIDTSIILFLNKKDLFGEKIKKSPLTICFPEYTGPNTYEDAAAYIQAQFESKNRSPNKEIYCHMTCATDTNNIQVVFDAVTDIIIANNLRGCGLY
Sequence of Guanine nucleotide-binding protein G(o) subunit alpha (Homo sapiens) + Regulator of G-protein signaling 19 (Homo sapiens) (P49795 whole entry, looked up): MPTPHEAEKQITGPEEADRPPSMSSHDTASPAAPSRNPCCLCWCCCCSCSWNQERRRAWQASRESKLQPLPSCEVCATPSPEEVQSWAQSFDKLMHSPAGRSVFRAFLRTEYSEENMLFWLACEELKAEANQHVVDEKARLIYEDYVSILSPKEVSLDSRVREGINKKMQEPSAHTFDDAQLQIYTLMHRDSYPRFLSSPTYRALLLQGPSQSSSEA
As for `O=C(COc1ccc2ccccc2c1)Nc1cccc2cccnc12`, the binding response (% of control) worked out at 110%.

On to `COc1ccc(NC(=O)CCNS(=O)(=O)c2ccc(Br)s2)cc1`, for which the binding response (% of control) is 110%. The same measure for `Cc1ccc(S(=O)(=O)N2CC3(C)CN(S(=O)(=O)c4ccc(C)cc4)CC(C)(C2)C3=O)cc1`: 103%; for `Cc1cc(C)nc(SCC(=O)Nc2ncc3c(n2)CC(C)(C)CC3=O)n1`: 62.4%. In the case of `Cc1cc(NC(=O)Cn2c(=O)c3c(ncn3CCC(C)C)n(Cc3ccccc3)c2=O)no1`, the binding response (% of control) came to 106%. The same measure for `O=c1c(Cc2ccc(Cl)cc2Cl)c(O)ccn1Cc1ccc(Cl)cc1`: 97.7%. As to `CCOc1c2ccc(C(=O)NCc3ccc(OC)cc3)cc2nn1CCOC`, the binding response (% of control) stood at 92.2%. The same measure for `O=C(Nc1cccnc1)C1CCCN1S(=O)(=O)c1ccc(Cl)c(Cl)c1` (configuration not stated): 114%; for `COc1ccccc1CNc1ccc(C(=O)O)cc1`: 121%; for `COc1ccc(OC)c(C2C(C#N)=C(N)Oc3c2c(C)nn3-c2cccc(Cl)c2)c1` (configuration not stated): 96.4%. The figure for `Cc1ccc2c(CN3CCN(CCO)CC3)cc(=O)oc2c1C` is 111%. The same measure for `CCN1CCCC1CNC(=O)C(NC(=O)C1CCC(C)CC1)C(C)C` (configuration not stated): 107%; for `O=C(CN1C(=O)S/C(=C/c2cccs2)C1=O)N1CCOCC1`: 99.9%. For `CCOCCCNC(=O)C(c1ccc(Cl)cc1)N(Cc1cccs1)C(=O)CNC(C)=O` (configuration not stated), the binding response (% of control) worked out at 90%. The figure for `Cc1ccc(-c2cnc(N)n2C)cc1C` is 94.5%; for `CCc1ccc(OC)c(S(=O)(=O)NCCOc2ccccc2)c1` it is 41.2%; for `Fc1ccc(CNC(=S)Nc2ccccc2Cl)cc1` it is -28%. The same measure for `COC(=O)CCC(=O)Nc1cccc(C(=O)Nc2cccc(Cl)c2)c1`: 100%; for `Cc1ccc(NC(=O)c2cc(-n3cnnc3)ccc2Cl)cc1`: 100%.

`CC1(C)CC(=O)C(C(=S)Nc2ccccc2)=C(NCCN2CCOCC2)C1`: the binding response (% of control) stood at 118%.

Consider `Cc1ccc(Cn2ncn3c(cc4ccccc43)c2=O)cc1`, for which the binding response (% of control) was 87.2%. For `O=C(NCc1ccco1)C1CCN(S(=O)(=O)N2CCC3(CC2)OCCO3)CC1`, the binding response (% of control) was 45.9%. In the case of `CCOc1ccc(C2NC(=O)c3sc(=S)n(-c4ccccc4)c3N2)cc1` (configuration not stated), the binding response (% of control) stood at 87.5%. The same measure for `Cc1ccccc1-n1nc(C)c2cc(C(=O)N3CCN(S(=O)(=O)c4ccc(Cl)cc4)CC3)sc21`: 94.8%; for `O=C(Nc1cccc(C(F)(F)F)c1)c1cc2c(s1)-c1ccccc1OC2`: 119%; for `COc1ccc2cnnc(SCC(=O)Nc3ccccc3)c2c1OC`: 118%. `CCCCN(CC(=O)Nc1c(C)cccc1CC)C(=O)SCC`: the binding response (% of control) was 101%.

As for `Cc1ccc(C)c(Cn2nnc3c(=O)[nH]c(C4CCCN(C(=O)C5CCCCC5)C4)nc32)c1` (configuration not stated), the binding response (% of control) worked out at 109%. The same measure for `COC(=O)c1cc(OC)c(OC)cc1NC(=O)CCC1CCCC1`: 107%; for `COc1ccc(CC(=O)OCc2cc3ccccc3[nH]c2=O)cc1`: 90.7%; for `Cc1cc(NC(=O)c2cnn3c(C(F)(F)F)cc(-c4ccccc4)nc23)no1`: 103%. The figure for `O=C(CN1C(=O)C2C3C=CC(C3)C2C1=O)Nc1cccc2c1CCCC2` (configuration not stated) is 187%; for `Nc1c2c(nc3ccn(Cc4ccccc4)c(=O)c13)CCC2` it is 72.4%; for `COC(=O)CSc1nnnn1-c1cccc2ccccc12` it is 106%. `CN(CCCC(=O)NCc1ccco1)S(=O)(=O)c1ccccc1`: the binding response (% of control) stood at 98.9%. The same measure for `Fc1ccccc1OCCSc1nnnn1-c1ccccc1`: 25.6%. Consider `O=C(c1ccco1)N1CCC(c2nc(-c3ccc(F)cc3)no2)CC1`, for which the binding response (% of control) is 75.6%.

Regarding `COc1ccc(-c2nc(-c3cccs3)c(-c3cccs3)[nH]2)cc1O`, the binding response (% of control) was determined as 102%. The figure for `Cc1cccc(NC(=S)NC2CC3CCC(C2)N3Cc2ccco2)c1` (configuration not stated) is 113%. Turning to `CC(NC(=O)Nc1ccc(F)cc1F)c1ccncc1` (configuration not stated), the binding response (% of control) is 70.2%. In the case of `CCOc1ccc(-c2c(C(=O)N/N=C/c3ccccc3)nnn2-c2nonc2N)cc1`, the binding response (% of control) was 91.3%. As to `CCCN(CCC)CCOc1cc(C)ccc1C(C)C`, the binding response (% of control) came to 116%.

For `CC(C)C(CC(=O)NCc1ccco1)c1ccco1` (configuration not stated), the binding response (% of control) amounted to 172%. The figure for `CCOc1ccc(NC(=O)CSc2nc3ccccc3c(=O)n2CCNC(C)=O)cc1` is 97.9%; for `O=C(NN=C1CCCCC1)c1ccccc1OCc1ccc(F)cc1` it is 118%. The figure for `Cc1nc2ccccc2c(=O)n1NC(=O)COc1ccccc1` is 103%. The same measure for `CC(C)(C)NC(=O)c1ccc2nsnc2c1`: 141%.

Take `O=C(Nc1nc(N2C(=O)c3ccccc3C2=O)n(-c2ccccc2)n1)c1ccccc1`: the binding response (% of control) was -19.9%. Take `Cn1c(Cl)cnc1C(O)c1ccccc1` (configuration not stated): the binding response (% of control) is 105%. The same measure for `Cc1c(Br)c(C(F)(F)F)nn1CC(=O)N1CCCC1`: 99.7%; for `CCOC(=O)c1[nH]nc(-c2cc(CC)c(O)cc2O)c1-c1cscn1`: 56.9%; for `CC(=O)N(c1ccc(C(C)C)cc1)C1C=CS(=O)(=O)C1` (configuration not stated): 103%.

For `CCCCC(=O)Nc1nc(C)c(-c2csc(Nc3cc(Cl)ccc3OC)n2)s1`, the binding response (% of control) is 148%.

Regarding `COc1cccc(OC)c1C(=O)Nc1ccc(NC(=O)c2ccco2)cc1`, the binding response (% of control) worked out at 112%.

Turning to `CCOC(=O)C1=C(c2ccccc2)NC(=O)NC1c1ccc(OCC#N)c(OC)c1` (configuration not stated), the binding response (% of control) came to 119%.

Turning to `CCOC(=O)C1Cn2c(nc3c(c2=O)C2(CCCC2)Cc2ccccc2-3)S1` (configuration not stated), the binding response (% of control) was 102%. The same measure for `CCOC(=O)N1CCC(NC(=O)CCCN2C(=O)CSc3ncccc32)CC1`: 353%.
